Data reported in PubChem BioAssay AID1159580 (chemical genetic matrix, 2015).
Hit rate of the full screen: of about 5,500 compounds, about 2,000 (36%) were called active. Inconclusive results (about 18%) are left out. Rule as the data show it: active = normalized growth mostly below about 0.91 (no sharp cut-off); inconclusive = no clear call, values can overlap the other calls; inactive = mostly above about 0.92. The list shows a part of the results.

Assay: chemical genetic growth profiling, strain panel (AID 1159580);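 also: tested at 20 µM; growth read once vehicle control cultures reached saturation at 30 °C; 1 = growth at the plate median or of vehicle wells; lower values mean less growth of the strain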
Conditions: growth OD
[1] = S. cerevisiae deletion strains, locus YAL013W, strain DEP1, hits give low values
[2] = S. cerevisiae deletion strains, locus YBR229C, strain ROT2, hits give low values
[3] = S. cerevisiae deletion strains, locus YDL101C, strain DUN1, hits give low values
[4] = S. cerevisiae deletion strains, locus YDR150W, strain NUM1, hits give low values
[5] = S. cerevisiae deletion strains, locus YEL061C, strain CIN8, hits give low values
[6] = S. cerevisiae deletion strains, locus YGR078C, strain PAC10, hits give low values
[7] = S. cerevisiae deletion strains, locus YHR030C, strain SLT2, hits give low values
[8] = S. cerevisiae deletion strains, locus YHR087W, strain rtc3, hits give low values
[9] = S. cerevisiae deletion strains, locus YJR043C, strain POL32, hits give low values
[10] = S. cerevisiae deletion strains, locus YJR075W, strain HOC1, hits give low values
[11] = S. cerevisiae deletion strains, locus YLR039C, strain RIC1, hits give low values
[12] = S. cerevisiae deletion strains, locus YLR058C, strain SHM2 (second series), hits give low values
[13] = S. cerevisiae deletion strains, locus YLR085C, strain ARP6, hits give low values
[14] = S. cerevisiae deletion strains, locus YLR262C, strain YPT6, hits give low values
[15] = S. cerevisiae deletion strains, locus YML094W, strain GIM5, hits give low values
[16] = S. cerevisiae deletion strains, locus YMR219W, strain ESC1, hits give low values
[17] = S. cerevisiae deletion strains, locus YMR263W, strain SAP30, hits give low values
[18] = S. cerevisiae deletion strains, locus YNL153C, strain GIM3, hits give low values
[19] = S. cerevisiae deletion strains, locus YNL298W, strain CLA4 (second series), hits give low values
[20] = S. cerevisiae deletion strains, locus YNL322C, strain KRE1, hits give low values
[21] = S. cerevisiae deletion strains, locus YNR030W, strain Alg12, hits give low values
[22] = S. cerevisiae deletion strains, locus YPL055C, strain LGE1, hits give low values
[23] = S. cerevisiae deletion strains, locus YPL241C, strain CIN2, hits give low values
[24] = S. cerevisiae deletion strains, locus YPR135W, strain CTF4, hits give low values

Measured: normalized growth

CCN(CC)CCNC(=O)c1c(-c2c(Cl)cccc2Cl)noc1C
inactive: [1] 0.996 | [2] 1.01 | S. cerevisiae deletion strains, locus YCL061C, strain MRC1, hits give low values 1.02 | [3] 1 | [4] 0.903 | [5] 1.04 | [6] 1.01 | [7] 1.07 | [8] 0.998 | [9] 1.03 | [10] 0.982 | [11] 1.16 | [12] 0.99 | [13] 1.05 | [14] 1.15 | [15] 1.02 | [16] 1.01 | [17] 0.992 | [18] 0.99 | [19] 1.05 | [20] 1 | [21] 1.02 | S. cerevisiae deletion strains, locus YOL006C, strain TOP1, hits give low values 1.03 | [22] 0.99 | [23] 1.01 | [24] 0.973

Cc1onc(-c2c(F)cccc2Cl)c1C(=O)c1ccc(F)cc1
active: [14] 0.787
inactive: [1] 0.939 | [2] 0.98 | [3] 0.991 | [4] 0.963 | [5] 0.979 | [6] 0.973 | S. cerevisiae deletion strains, locus YGR229C, strain SMI1, hits give low values 0.969 | [7] 0.696 | [8] 0.959 | S. cerevisiae deletion strains, locus YJL187C, strain SWE1, hits give low values 0.975 | [9] 0.956 | [10] 0.937 | S. cerevisiae deletion strains, locus YKL190W, strain CNB1, hits give low values 0.974 | [11] 0.807 | [12] 0.987 | [13] 0.8 | [15] 0.972 | [16] 0.996 | [17] 0.978 | S. cerevisiae deletion strains, locus YMR307W, strain GAS1, hits give low values 0.708 | [18] 0.973 | [19] 0.93 | [20] 0.97 | [21] 0.949 | [22] 0.929 | [23] 0.964 | [24] 0.817 | S. cerevisiae strains, strain wild type, hits give low values 0.959
